This note sets out measurements from PubChem BioAssay AID1030 (National Center for Advancing Translational Sciences (NCATS), 2008).

Hit rate of the full screen: of about 220,000 compounds, about 16,000 (7.3%) were called active. Where a call stands in place of a potency, no number is given. Not shown: some 25% with an inconclusive outcome. The sample holds actives, similar compounds and a random draw of the others, so the mix is not that of the screen. Calls follow the shape of the dose curve; as a rule, active = well fitted inhibition curve with a large enough effect (not every such curve was filed as active); inconclusive = small, poorly fitted or top-dose-only effect, or another doubt; inactive = no such curve, though single readings can be large or run the other way.
Potency is read from the fitted curve at half-maximal effect.

For the test, the target named is Aldehyde dehydrogenase 1A1 (Homo sapiens) (UniProt P00352). Description: qHTS Assay for Inhibitors of Aldehyde Dehydrogenase 1 (ALDH1A1). The conditions noted are these: Purified ALDH1A1, NADH fluorescence, propionaldehyde substrate; series mostly up to 75.3 µM.
Aldehyde dehydrogenase 1A1 (Homo sapiens), sequence (P00352 whole entry, looked up): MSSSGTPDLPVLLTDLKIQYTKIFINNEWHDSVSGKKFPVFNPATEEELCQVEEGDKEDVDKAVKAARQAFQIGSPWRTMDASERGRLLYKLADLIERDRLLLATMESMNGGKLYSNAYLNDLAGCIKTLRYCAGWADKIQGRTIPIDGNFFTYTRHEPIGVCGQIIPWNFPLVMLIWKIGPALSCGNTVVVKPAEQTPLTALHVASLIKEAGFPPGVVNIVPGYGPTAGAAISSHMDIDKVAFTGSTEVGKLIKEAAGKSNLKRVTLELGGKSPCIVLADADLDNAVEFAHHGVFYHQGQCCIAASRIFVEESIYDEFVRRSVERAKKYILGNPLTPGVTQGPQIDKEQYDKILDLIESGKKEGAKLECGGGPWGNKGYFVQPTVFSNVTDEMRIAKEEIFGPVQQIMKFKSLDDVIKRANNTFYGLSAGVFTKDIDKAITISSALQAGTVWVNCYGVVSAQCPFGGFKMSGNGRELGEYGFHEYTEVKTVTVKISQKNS
Consider `CC(=O)NCCn1c(SCC(=O)Nc2ccc(C)cc2)nc2ccccc2c1=O`, for which the Potency entry was “inactive”.

Regarding `CC(=O)NC1(c2ccc(F)cc2)CCN(C(=O)c2c(F)cccc2F)CC1`, the Potency result is “inactive”.

For the compound `O=C(CSc1nnc(-c2ccc(NS(=O)(=O)c3ccccc3)cc2)o1)NCC1CCCO1` (centres undefined), the Potency entry was “inactive”.

With `CCOc1cccc(/C(O)=C2/C(=O)C(=O)N(CCOC)C2c2ccncc2)c1` (centres undefined), the Potency entry is “inactive”.

For the compound `Cn1c2c(c(=O)n(C)c1=O)[C@@H]1c3c(ccc4ccccc34)OC[C@@H]1CO2`, the Potency entry is “inactive”.

As for `Cc1ccn(CC(=O)N2N=C(C(F)F)CC2(O)C(F)F)n1` (centres undefined), the Potency result is “inactive”.

Regarding `COc1ccc(S(=O)(=O)NC(C)C(=O)Nc2cccc([N+](=O)[O-])c2)cc1` (centres undefined), the Potency result was “inactive”.

In the case of `Cc1onc(-c2c(Cl)cccc2Cl)c1C(=O)c1c[nH]c(C(=O)NC2CC2)c1`, the Potency result was “inactive”.

With `CC(C)(C)NC(=O)NCc1ccco1`, the Potency entry is “inactive”.

Consider `COCCCNC(=O)/C=C/c1ccc(OCc2c(F)cccc2Cl)cc1`, for which the Potency result was “inactive”.

As for `Cc1[nH]c2ccccc2c1-c1ccc(Cl)nn1`, the Potency result is “inactive”.

For `CCCCOc1ccc(N(CC(=O)NC(C)C)C(=O)CCC(=O)Nc2ccccn2)cc1`, the Potency entry is “inactive”.

`COc1ccc(CCN2C(=O)C3CC=C(C)CC3C2=O)cc1OC` (centres undefined): the Potency is 17.8 µM (active).

For the compound `CCOC(=O)CSc1nnc(CNC(=O)c2cccs2)n1-c1ccccc1`, the Potency result is “inactive”.

For `CCc1nc2oc3ccccc3c(=O)c2c(=O)n1Cc1ccc(OC)cc1`, the Potency result is “inactive”.

Consider `O=C(COc1ccccc1)Nc1ccc(N2CCN(C(=O)c3cccs3)CC2)cc1`, for which the Potency entry was “inactive”.

With `S=C(NCCc1ccccc1)NCC1CCCO1` (centres undefined), the Potency result was “inactive”.

`COC(=O)[C@@H](NC(=O)NCc1cccc(OC)c1)C(C)C`: the Potency is 10 µM (active).

Take `CCCCC(O)(CCCC)C(=O)NN(C(=O)CCl)c1ccccc1`: the Potency is 3.98 µM (active).

Take `Cc1ccc(OC(=O)CCC(=O)Nc2ccc(Br)cc2)cc1`: the Potency result was “inactive”.

On to `O=C1N=C2SCCN2/C1=C\c1c(Cl)cccc1Cl`, for which the Potency result was “inactive”.

`CC(=O)COc1ccc2c(-c3ccccc3)cc(=O)oc2c1`: the Potency was 6.31 µM (active).

As for `Nc1ccc(OCC(O)C[n+]2ccc(CCS(=O)(=O)[O-])cc2)cc1` (centres undefined), the Potency entry is “inactive”.

With `COc1cccc(OCC(O)CN2CCN(CCO)CC2)c1` (centres undefined), the Potency entry was “inactive”.

For the compound `CCN(C(=O)Cc1nc(N)n[nH]1)C1(C(=O)Nc2ccccc2)CCCCC1`, the Potency result is “inactive”.

Take `COc1ccc(/C=N/NC(=O)C(C)N(c2ccc(OC)cc2)S(C)(=O)=O)cc1` (centres undefined): the Potency entry is “inactive”.

In the case of `O=C(NCc1cccs1)c1cc(-c2ccccn2)nc2ccc(Br)cc12`, the Potency result is “inactive”.

As for `Cc1cc(C)cc(NC(=S)NCCCN2CCOCC2)c1`, the Potency entry is “inactive”.

With `CCOC(=O)C1=C(CN2CCc3ccccc32)NC(=O)NC1c1cccc([N+](=O)[O-])c1` (centres undefined), the Potency entry is “inactive”.

In the case of `COc1cc2c(cc1/C=C1/NC(=O)N(c3ccccc3)C1=O)OCO2`, the Potency was 3.98 µM (active).

For `Cc1nc([N+](=O)[O-])nn1C12CC3CC(CC(Br)(C3)C1)C2`, the Potency was 8.91 µM (active).

For `O=C(NCC(=O)N(CC1CCCO1)C(C(=O)NC1CCCCC1)c1ccccc1)c1ccco1` (centres undefined), the Potency result is “inactive”.

On to `C=C(C(C)=O)C(O)c1ccc([N+](=O)[O-])cc1` (centres undefined), for which the Potency entry was “inactive”.

As for `O=C(NCCOc1ccccc1F)Nc1ccc(Br)cc1`, the Potency entry is “inactive”.

Regarding `Cc1c(C(=O)O)nnn1-c1nonc1N`, the Potency entry is “inactive”.

Turning to `O=C(CCC(=O)OCc1ccc(Cl)cc1)Nc1ccccc1`, the Potency result was “inactive”.

As to `CCOC(=O)c1cc2c(nc1NC(=S)Nc1ccccc1)CC(C)(CC)OC2` (centres undefined), the Potency was 12.6 µM (active).

`Cc1cc(C)nc(NC(=O)C(C)N2C(=O)c3ccccc3C2=O)n1` (centres undefined): the Potency entry is “inactive”.

As to `C(=N/Nc1cc(N2CCOCC2)nc(N2CCOCC2)n1)/c1ccccc1`, the Potency result was “inactive”.

On to `O=C(Cc1c[nH]c2ccccc12)OCCOC(=O)Cc1c[nH]c2ccccc12`, for which the Potency is 17.8 µM (active).

As for `COC(=O)c1cc(NC(=O)c2cccnc2)ccc1N1CCOCC1`, the Potency result is “inactive”.

`CCOC(=O)c1ccc(N2C(=O)CC(N3CCC(C(=O)OCC)CC3)C2=O)cc1` (centres undefined): the Potency was 12.6 µM (active).

On to `CCCCC(=O)Nc1ccc(C(=O)Nc2cc(C(F)(F)F)ccc2Cl)cc1`, for which the Potency entry was “inactive”.

In the case of `NC(=O)Cn1nc([N+](=O)[O-])nc1Oc1ccc(Br)cc1`, the Potency result was “inactive”.

As for `CC(C)NC(=S)N1CCN(S(C)(=O)=O)CC1`, the Potency entry is “inactive”.

In the case of `CC1(C)C(=O)Nc2ccccc2N1C(=O)COC(=O)Cn1cnc2ccccc2c1=O`, the Potency entry was “inactive”.

`O=C(NCc1ccco1)c1ccc(Cn2c(=O)c3sccc3n(Cc3ccc(F)cc3)c2=O)cc1`: the Potency entry is “inactive”.

Consider `CN(C)c1ccc(/C=N/NC(=O)c2ccc(Cn3cc(Br)cn3)o2)cc1`, for which the Potency is 17.8 µM (active).

Regarding `C=CCNC(=O)CSc1nc2sc(C)c(C)c2c(=O)[nH]1`, the Potency result was “inactive”.

Consider `O=C(CN1CCN(C(=O)c2ccco2)CC1)Nc1ccc(Cl)c(C(F)(F)F)c1`, for which the Potency was 17.8 µM (active).

As for `CCN(CC(=O)NCCc1ccccc1)S(=O)(=O)c1ccc(C)cc1`, the Potency entry is “inactive”.

Take `COC(=O)c1cc(Cl)c(NC(=O)c2ccco2)cc1OC`: the Potency result was “inactive”.

For the compound `Cc1nc2ccccc2c(=O)n1CCCn1ccnc1`, the Potency entry was “inactive”.

With `CCOC(=O)c1ccc(NC(=O)CSc2ncccn2)cc1`, the Potency result was “inactive”.

As to `Cn1cccc1C(=O)N1CCC[C@@]2(CCN(Cc3nccs3)C2)C1`, the Potency result was “inactive”.

Turning to `Cc1ccc(S(=O)(=O)Cn2nnnc2CN2CCN(Cc3ccc4c(c3)OCO4)CC2)cc1`, the Potency entry was “inactive”.

With `CCSc1ncnc2c(C#N)c3n(c12)CCCCC3`, the Potency is 12.6 µM (active).

As for `O=C(OCc1cc(Cl)ccc1OC(F)F)c1cccnc1`, the Potency entry was “inactive”.

Turning to `CNS(=O)(=O)c1ccc(NC(=O)C2CC(=O)N(c3ccc(Cl)cc3)C2)cc1` (centres undefined), the Potency result was “inactive”.

`CCOC(=O)Cn1nnnc1C`: the Potency result is “inactive”.

Regarding `O=C(CC12CC3CC(CC(C3)C1)C2)NCc1ccco1`, the Potency result was “inactive”.

`NC(=O)c1ccsc1NC(=O)c1ccco1`: the Potency was 25.1 µM (active).

`O=C(NCCNc1ccc([N+](=O)[O-])cc1)c1cccc2c(Br)cccc12`: the Potency entry was “inactive”.

Regarding `CCCCNC(=O)Nc1c(C)cc(SC#N)cc1C`, the Potency was 0.562 µM (active).

Consider `O=C(COc1ccc(S(=O)(=O)N2CCCCC2)cc1)NCc1ccccn1`, for which the Potency result was “inactive”.

As to `Cc1ccc2c(c1)C(O)(CC(=O)c1cccc(-n3cccc3)c1)C(=O)N2` (centres undefined), the Potency result is “inactive”.

With `CCOC(=O)N1CCN(C(=O)Cn2cnc3ccccc3c2=O)CC1`, the Potency result is “inactive”.

As to `CSc1nc(N(C)NC(=O)c2cccc(C)c2)c2ccccc2n1`, the Potency entry was “inactive”.

Turning to `O=C(NC1CCCCC1)C1c2ccccc2C(=O)N1Cc1ccco1` (centres undefined), the Potency result was “inactive”.

Turning to `COc1ccc(NC(=O)CSc2ncnc3[nH]ncc23)cc1`, the Potency was 11.2 µM (active).

Turning to `N#CC1=C(N)N(c2ccc(F)cc2)C(=O)C1`, the Potency was 22.4 µM (active).

With `Cc1ccc(C)c(Cn2cnc3c(oc4ccccc43)c2=O)c1`, the Potency result is “inactive”.

In the case of `O=C(N/N=C/c1ccccn1)c1ccc(S(=O)(=O)N2CCCCCC2)cc1`, the Potency result was “inactive”.

Regarding `CC(C)(C)NC(=O)CN(C(=O)c1csnn1)c1ccccc1-c1ccccc1`, the Potency result is “inactive”.

As for `CCOCCCNC(=O)C(=O)NCCCOCC`, the Potency entry is “inactive”.

Regarding `COc1cccc2cc(/C(C)=N/NC(=O)c3ccco3)oc12`, the Potency entry is “inactive”.

For the compound `Cn1c(=O)c2c(nc(OCc3cccnc3)n2Cc2ccccc2)n(C)c1=O`, the Potency was 10 µM (active).

For the compound `Cc1nnnn1/C(=C\c1ccccc1)C(=O)OCC(=O)N1CC2(C)CC1CC(C)(C)C2` (centres undefined), the Potency was 4.47 µM (active).

In the case of `Cc1cccc(CSc2nnc(C)c(=O)n2N)c1`, the Potency result was “inactive”.

As for `CCCCCCC(=O)N(O)C1CC(=O)N(c2ccccc2)C1=O` (centres undefined), the Potency was 0.316 µM (active).

On to `Cc1ccc(SC(C)C(=O)NCc2ccc(F)cc2)cc1` (centres undefined), for which the Potency result was “inactive”.

`Cc1ccc(C(=O)NN(CCC#N)C2=NS(=O)(=O)c3ccccc32)cc1`: the Potency result was “inactive”.

Consider `N/C(=N\S(=O)(=O)c1ccc(Cl)cc1)N1CCOCC1`, for which the Potency result was “inactive”.

Regarding `Cc1ccc(-c2csc(NC(=O)c3cnccn3)n2)cc1C`, the Potency entry is “inactive”.

Take `O=C(Nc1ccccc1Cl)c1ccc2nsnc2c1`: the Potency result was “inactive”.

`Cc1cc(C(=O)OC(C)C(=O)Nc2cccc(S(=O)(=O)N3CCOCC3)c2)c(C)o1` (centres undefined): the Potency entry is “inactive”.

As to `Cc1ccc(NC(=O)Nc2nnc(-c3ccncc3)s2)cc1`, the Potency result is “inactive”.

In the case of `CCOc1cccc(C(=O)Nc2cnn(Cc3ccccc3)c2)c1`, the Potency was 3.98 µM (active).

As to `CC(=O)c1ccc2c(c1)OCCOCCOc1ccc(C(C)=O)cc1OCCOCCO2`, the Potency result is “inactive”.

Regarding `COc1cccc(CNC(=O)Cc2csc(Nc3nc(=S)[nH]c4ccccc34)n2)c1`, the Potency entry was “inactive”.

Take `Cc1cccc(CN2CCN(Cc3cnn(-c4ccccc4F)c3)CC2CCO)n1` (centres undefined): the Potency entry was “inactive”.

As to `Cc1nn(C)c(C)c1CN(C(=O)CCc1nnc(Cc2c[nH]c3ccccc23)o1)C(C)C`, the Potency result is “inactive”.

Take `O=C(CSc1nc(C2CC2)nc2ccccc12)Nc1ccc2c(c1)OCCO2`: the Potency result was “inactive”.

Turning to `COC(=O)c1ccc(-n2cnc3ccccc32)nc1`, the Potency entry is “inactive”.

As for `CC1CCN(C(=S)NC2CC3CCC2C3)CC1` (centres undefined), the Potency entry was “inactive”.

Turning to `CCCOCC(O)CC(CC)C(=O)NNC(=S)Nc1ccccc1` (centres undefined), the Potency entry was “inactive”.

In the case of `O=C(Nc1nc(-c2ccc3c(c2)OCO3)cs1)c1ccncc1`, the Potency entry is “inactive”.

On to `CCOc1cc(C(=O)OCC(=O)Nc2cccc(C)c2)ccc1OCC(=O)N1CCOCC1`, for which the Potency entry was “inactive”.

Turning to `Cc1cc(NC(=O)CSCc2ccccc2C)no1`, the Potency entry was “inactive”.

For the compound `O=c1ccn([C@@H]2O[C@H](COP(=O)(O)OP(=O)(O)OP(=O)(O)O)[C@@H](O)[C@H]2O)c(=O)[nH]1`, the Potency result is “inactive”.

On to `CC(=O)c1cccc(NC(=O)[C@@H](NC(N)=O)C(C)C)c1`, for which the Potency entry is “inactive”.

For the compound `CC(C)NC(=O)NCCCCCCS(C)=O` (centres undefined), the Potency entry is “inactive”.

For the compound `CCOC(=O)c1ccc[n+](CC(=O)Nc2ccccc2OC(F)F)c1`, the Potency result was “inactive”.

In the case of `Cc1ccc(S(=O)(=O)NCCc2nnc3ccc(SCc4cccnc4)nn23)cc1`, the Potency result is “inactive”.

As to `CC(C)CCN1CCN(C/C=C/c2ccco2)CC1CCO` (centres undefined), the Potency was 28.2 µM (active).

Take `CCOc1c(CNCc2ccc(C(=O)O)cc2)cccc1OC`: the Potency result was “inactive”.

Turning to `CCN(CC)CCNC(=O)C1c2ccccc2C(=O)N(C)C1c1cn(C)c2ccccc12` (centres undefined), the Potency result was “inactive”.

On to `N#CCc1ccc(OC(=O)c2cccnc2)cc1`, for which the Potency result is “inactive”.

As for `N#Cc1c(-c2ccc(Cl)cc2)c2c([nH]c1=S)CCCC2`, the Potency entry was “inactive”.
